Assay outcomes (PubChem)
phage Ecoli inh = E. coli growth loss with phage present | inhibition, % at 11.9 µM | growth absorbance | hit rate 0.26% among 360,000; in the data active means inhibition above about 11%
E coli growth-1 = reduces bacterial viability in AddAB counter-screen | E. coli V3065 growth, OD600 absorbance, 18 h | inhibition, % at 11.9 µM | hit rate 0.27% among 330,000 | AID 449728;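 active means inhibition above the campaign's mean inhibition across all tested compounds plus 3 SD, cut at about 9.9% in these data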;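 further: uninfected addAB+ strain grown without phage in ampicillin broth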
E coli growth-2 = inhibitors of Escherichia coli growth | OD600, 23 h; hits give low values | OD600 absorbance (concentration not given with the values) | hit rate 0.21% among 330,000;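 active means OD600 absorbance below the run mean of sample wells minus 3.6 SD, in any replicate, cut at about 0.56 in these data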
AddAB inh = less growth of phage-infected E. coli with AddAB | E. coli expressing H. pylori AddAB, absorbance growth | inhibition, % at 11.9 µM | hit rate 0.29% among 330,000; in the data active means inhibition above about 12%
Tat transport = E. coli Tat transport inhibition | E. coli MC4100 TorA-mCherry Tat export, fluorescence | inhibition, % at 10 µM | hit rate 0.036% among 340,000 | AID 488895;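 active means mean replicate inhibition at least 50% and at least half of replicates individually reaching 50%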;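 further: exported cargo escapes ClpAP degradation while cytoplasmic cargo is degraded and loses fluorescence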
Large screens that a line does not name were inactive. Hits are enriched below; roughly 0.5% of the tested compounds scored in any of these assays.

S=C(NCc1ccco1)Nc1ccc(Cl)c(Cl)c1	E coli growth-2 0.47
CC[n+]1ccc(/C=C/c2ccc(N(C)C)cc2)c2ccccc21	E coli growth-2 0.347 (no result: E coli growth-1, AddAB inh)
CN1CCC(NCCC(c2ccc(F)cc2)c2ccc(Cl)cc2)CC1 (stereo not drawn)	E coli growth-2 0.51 (no result: E coli growth-1, AddAB inh)
CC(=NNc1ncc(Cl)cc1Cl)c1ccc2c(c1)OCO2	none (no result: phage Ecoli inh, E coli growth-1, AddAB inh, Tat transport)
CCCCCCCCCCCCCCCC[n+]1ccc(C=NO)cc1	E coli growth-2 0.4 (no result: phage Ecoli inh, E coli growth-1, AddAB inh, Tat transport)
NC(=O)CNC(=O)C1CC2(CC(c3ccc(Cl)cc3)=NO2)CN1C(=O)c1ccccc1 (stereo not drawn)	none (no result: phage Ecoli inh, E coli growth-1, AddAB inh, Tat transport)
CC[C@H]1OC(=O)[C@H](C)[C@@H](O[C@H]2C[C@@](C)(OC)[C@@H](O)[C@H](C)O2)[C@H](C)[C@@H](O[C@@H]2O[C@H](C)C[C@H](N(C)C)[C@H]2O)[C@](C)(O)C[C@@H](C)C(=NOCOCCOC)[C@H](C)[C@@H](O)[C@]1(C)O	E coli growth-1 11.4 (no result: E coli growth-2)
CC(=NNS(=O)(=O)c1ccc(C(C)C)cc1)c1ccncc1	none (no result: phage Ecoli inh, E coli growth-1, AddAB inh, Tat transport)
COc1ccc(NC(=O)Nc2cccc([N+](=O)[O-])c2)cc1Cl	E coli growth-2 0.52
CCn1cc(C(=O)OCC(=O)c2cc(C)n(-c3ccccc3)c2C)c(=O)c2ccc(C)nc21	none
CC1C(NC(=O)C(=NOC(C)(C)C(=O)O)c2csc(N)n2)C(=O)N1S(=O)(=O)O (stereo not drawn)	E coli growth-2 0.0585 (no result: phage Ecoli inh, E coli growth-1, AddAB inh, Tat transport)
Cc1nn(-c2ccccc2)c(Cl)c1C=NNC(=O)c1ccn[nH]1	none (no result: phage Ecoli inh, E coli growth-1, AddAB inh, Tat transport)
CCN1/C(=C\c2ccc3cc(C)ccc3[n+]2CC)Sc2cc(C)c(C)cc21	E coli growth-2 0.206 (no result: E coli growth-1, AddAB inh)
Cc1cc(=O)[nH]c(SCC(=O)Nc2ccc(Br)cc2)c1C#N	E coli growth-2 0.51
CCN1C(=Cc2ccc3ccccc3[n+]2CC)Sc2cc(C)ccc21	E coli growth-2 0.362 (no result: phage Ecoli inh, E coli growth-1, AddAB inh, Tat transport)
CCOC(=O)c1cccc(NC(=S)N2CCN(c3ncc4c(=O)c(C(=O)O)cn(CC)c4n3)CC2)c1	none
Cc1cc(/C=C2\Sc3ccccc3N2C)cc(C)[n+]1CC1CCCO1 (stereo not drawn)	E coli growth-2 0.458 (no result: E coli growth-1, AddAB inh)
CC=C(C)C(=O)Nc1cccc(C2=NOC3(C2)CC(C(N)=O)N(C(=O)CC)C3)c1 (stereo not drawn)	none (no result: phage Ecoli inh, E coli growth-1, AddAB inh, Tat transport)
Clc1ccc2[nH]c3c(c2c1)CCc1cn[nH]c1-3	E coli growth-2 0.562
S=c1[nH]nc(-c2ccccc2)n1N=Cc1c[nH]c2ccccc12	none (no result: phage Ecoli inh, E coli growth-1, AddAB inh, Tat transport)
CC(=O)c1ccc(C2C[C@]34CN(Cc5cccc(C(F)(F)F)c5)S(=O)(=O)C3CC2O4)cc1 (stereo partly drawn)	none (no result: phage Ecoli inh, E coli growth-1, AddAB inh, Tat transport)
COc1cc(-c2cc(=O)c3c(O)c(OC)c(OC)c(O)c3o2)ccc1O	none
CC(C)C[C@@H]1CN=C(N)N1C[C@@H]1CCCN1C[C@@H](C(C)C)N1C[C@@H](Cc2ccccc2)N(CCc2ccc(Cl)c(Cl)c2)C1=N	E coli growth-2 0.07
CN1CCN(C(c2cccs2)c2nnnn2Cc2ccc(F)cc2)CC1 (stereo not drawn)	E coli growth-2 0.446
CC(NC(=O)c1nc[nH]c1C(=O)NC(CCCCNC(=O)OC(C)(C)C)C(=O)OC(C)(C)C)c1ccccc1 (stereo not drawn)	none (no result: phage Ecoli inh, E coli growth-1, AddAB inh, Tat transport)
O=Cc1ccc(O)c2ncccc12	E coli growth-2 0.093 (no result: phage Ecoli inh, E coli growth-1, AddAB inh)
CC(=O)c1ccc(-n2nncc2C(C)(C)C)cc1	none
CC(C)(C)C1C=C(C(=O)NCc2ccccc2)OC(OCCCCO)C1 (stereo not drawn)	none (no result: phage Ecoli inh, E coli growth-1, AddAB inh, Tat transport)
Nc1ncn(C2O[C@H](CO)[C@@H](O)[C@H]2O)c(=O)n1 (stereo partly drawn)	E coli growth-1 96, AddAB inh 97 (no result: phage Ecoli inh, E coli growth-2, Tat transport)
CCN(CC)c1ccc(/C=C/c2ccc3ccc(OC)cc3[n+]2CC)cc1	E coli growth-1 12.4, E coli growth-2 0.502
CCOc1cccc(/C=N/NC(=S)Nc2ccccc2[N+](=O)[O-])c1O	phage Ecoli inh 10.9 (no result: E coli growth-2)
C(=Nn1cnnc1)c1ccc2c(c1)OCCO2	none (no result: phage Ecoli inh, E coli growth-1, AddAB inh, Tat transport)
O=C(COc1ccccc1)NCC(=O)NN=Cc1ccc(Cl)cc1	none (no result: phage Ecoli inh, E coli growth-1, AddAB inh, Tat transport)
COc1cccc(C(NC(C)=O)c2ccc3cccnc3c2O)c1 (stereo not drawn)	none (no result: E coli growth-2)
O=C(Oc1ccc(Cl)c2cccnc12)c1cccc([N+](=O)[O-])c1	E coli growth-2 0.507
O=[N+]([O-])c1cccc(SSc2cccc([N+](=O)[O-])c2)c1	E coli growth-2 0.54 (no result: E coli growth-1, AddAB inh)
CCC[C@@H](CN1CCC[C@H]1CN1C(N)=NC[C@H]1CC(C)C)N1C[C@@H]([C@H](C)CC)N(CCCC2CCCC2)C1=N	E coli growth-2 0.432
COC(CNc1ncnc2sc(-c3ccccc3)cc12)OC	Tat transport 58.2
CC(=NNC(=O)C(O)(c1ccccc1)c1ccccc1)c1ccc([N+](=O)[O-])o1	none (no result: phage Ecoli inh, E coli growth-1, AddAB inh, Tat transport)
NC(=NOC(=O)c1cccc(F)c1)c1cccc([N+](=O)[O-])c1	none (no result: phage Ecoli inh, E coli growth-1, AddAB inh, Tat transport)
NCCOc1ccc(C23CC4CC(CC(C4)C2)C3)cc1	E coli growth-2 0.47
O=C(Nc1ccccc1)Nc1ncc([N+](=O)[O-])s1	E coli growth-2 0.36 (no result: E coli growth-1, AddAB inh)
COc1ccc(C=NNC(=O)c2ccoc2C)cc1COc1c(C)cccc1C	none (no result: phage Ecoli inh, E coli growth-1, AddAB inh, Tat transport)
N=C(N)SCc1cn(-c2ccccc2)nc1-c1ccc(Br)cc1	E coli growth-2 0.069 (no result: E coli growth-1, AddAB inh)
CO/N=C(/C(=O)N[C@@H]1C(=O)N2C(C(=O)O)=CCS[C@H]12)c1cnc(N)s1	E coli growth-1 100, AddAB inh 100 (no result: phage Ecoli inh, E coli growth-2, Tat transport)
O=C1NC(c2ccccc2)COC(=O)C(Cc2ccc(F)cc2)CC=CCC1CC(=O)N(CCO)Cc1ccccc1 (stereo not drawn)	none (no result: phage Ecoli inh, E coli growth-1, AddAB inh, Tat transport)
C=CC(C)N(Cc1ccc(OC)cc1)S(=O)(=O)N(Cc1ccccc1)C(C=C)C(C)C (stereo not drawn)	none (no result: phage Ecoli inh, E coli growth-1, AddAB inh, Tat transport)
C=CCNC(=S)NNC(=O)c1ccc(OCCC)cc1	none
C=C1c2cccc(O)c2C(=O)C2C(=O)[C@]3(O)C(=O)C(C(N)=O)C(=O)C(N(C)C)C3C(O)C12 (stereo partly drawn)	E coli growth-2 0.067 (no result: phage Ecoli inh, E coli growth-1, AddAB inh, Tat transport)
CCCC=C1CCCOC(C(=O)NCCNCCO)(C(F)(F)F)C1 (stereo not drawn)	none (no result: phage Ecoli inh, E coli growth-1, AddAB inh, Tat transport)
CC[n+]1c(/C=C/c2ccc(N(C)C)cc2)ccc2ccccc21	E coli growth-2 0.469
CCCOc1ccc(C(=O)NNC(=S)NC(=O)CC)cc1	E coli growth-2 0.404
COc1ccc(CNc2ncnc3c2[nH]c2ccccc23)cc1	none (no result: E coli growth-2, Tat transport)
COc1ccc(C=NNc2nc(N3CCCC3)nc(N3CCCC3)n2)cc1	none (no result: phage Ecoli inh, E coli growth-1, AddAB inh, Tat transport)
Cc1cccc2c1Sc1ccc(Cl)cc1CC2N1CCNCC1 (stereo not drawn)	E coli growth-2 0.394 (no result: phage Ecoli inh, Tat transport)
OC(CNCC1CCCO1)Cn1c2ccc(Cl)cc2c2cc(Cl)ccc21 (stereo not drawn)	E coli growth-2 0.545
O=C(CSc1ccc(-c2cccnc2)nn1)c1ccc([N+](=O)[O-])cc1	none
CC(=NOC(=O)Nc1ccc(Cl)cc1)c1ccc(F)c(F)c1	none (no result: phage Ecoli inh, E coli growth-1, AddAB inh, Tat transport)
O=c1nccc(N/N=C/c2ccccc2O)[nH]1	none (no result: E coli growth-1, E coli growth-2, AddAB inh)
CCN1/C(=C/c2ccc3cccc(C)c3[n+]2CC)Sc2ccccc21	E coli growth-2 0.456
FC(F)(F)COc1nc(NN=Cc2cccnc2)nc(N2CCCCC2c2ccccn2)n1 (stereo not drawn)	none (no result: phage Ecoli inh, E coli growth-1, AddAB inh, Tat transport)
CCCCCC(=O)Nc1cccc(C2=NOC3(C2)CC(C(N)=O)N(C(=O)COc2ccc(Cl)cc2)C3)c1 (stereo not drawn)	none (no result: phage Ecoli inh, E coli growth-1, AddAB inh, Tat transport)
CC(C)C(N)c1cn(C(CC(N)=O)C(=O)N2CCNCC2)nn1 (stereo not drawn)	none (no result: phage Ecoli inh, E coli growth-1, AddAB inh, Tat transport)
CCC[C@@H](CN1CCC[C@H]1CN1C(N)=NC[C@H]1C(C)C)N1C[C@@H]([C@H](C)CC)N(CCCC2CCCC2)C1=N	none
CC(C)N=C(N)N=C(N)Nc1ccc(Cl)cc1	none
CC(C)C(CN1CCCC1CN1C(N)=NCC1Cc1ccccc1)N1CC(Cc2ccccc2)N(CCc2ccc(Cl)c(Cl)c2)C1=N (stereo not drawn)	E coli growth-2 0.046 (no result: phage Ecoli inh, E coli growth-1, AddAB inh, Tat transport)
